# Bioassay records deposited in PubChem by several laboratories.
# Rows were chosen to be rich in hits. Some 4.2% of all compounds tested hit in one or more screens of this group.
# GAA850 FXN act – FXN promoter activators, primary screen, cell-based, luciferase luminescence, HEK293 lucGAA850. HEK293 lucGAA850 FXN promoter luciferase reporter, 24 h; percent of 10 µM SAHA response. activation, % at 6 µM. actives 0.56% (n = 360,000). AID 540364, 2011;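 active means activation above the average of all compounds screened plus 3 SD, cutoff fixed separately per campaign, cut at about 7.5% in these data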;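 further: 0% = DMSO wells and 100% = 10 µM SAHA wells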
# MITF TRPM1 HTS – activators of MITF-driven TRPM1 promoter reporter, primary screen, cell-based, SK-MEL-5, luciferase, single point | SK-MEL-5 TRPM1-promoter luciferase, 24 h; % of positive control, neutral wells = 0 | activation, % at 12.5 µM | actives 0.75% (n = 300,000) | AID 588334, 2011;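 active means mean activation of at least 80% with every replicate also reaching 80%; inconclusive means mean reaches 80% but some replicate falls short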;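 further: 0% = neutral control wells and 100% = parthenolide positive control wells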
# Wnt act – Wnt/beta-catenin pathway activators, primary screen, cell-based, plate reader, single point; Wnt/beta-catenin reporter cell assay, activator; activation, % at 9.35 µM; actives 1.2% (n = 300,000); AID 743398, 2014; in the data active means activation above about 30%, passing the limit was not always enough; inconclusive means no clear call, values can overlap the other calls;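 further: 0% = neutral control wells and 100% = positive control wells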
# esBAF inh – Bmi1 luciferase reporter increase in mESCs, primary screen, esBAF inhibitor project, mouse ES cells, Bmi1 luciferase knock-in, single point | 24 h; 100% = twice the neutral-well signal | reporter increase, % at 12.5 µM | actives 2% (n = 350,000); in the data active means activation above about 40%; inconclusive means no clear call, values can overlap the other calls;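 further: 0% = median of the plate's neutral control wells and 100% = double that signal; a rise in the Bmi1 reporter signal indicates esBAF inhibition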
# AHR act – AHR activators, primary screen, cell-based, luminescence, luciferase reporter, human | Aryl hydrocarbon receptor (Homo sapiens), P35869 | AHR-responsive luciferase reporter cells | activation, % at 5 µM | actives 2.5% (n = 320,000) | AID 2796, 2010; in the data active means activation above about 47%;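 further: 0% = vehicle wells and 100% = reference agonist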
# Target sequence (P35869 whole entry, looked up): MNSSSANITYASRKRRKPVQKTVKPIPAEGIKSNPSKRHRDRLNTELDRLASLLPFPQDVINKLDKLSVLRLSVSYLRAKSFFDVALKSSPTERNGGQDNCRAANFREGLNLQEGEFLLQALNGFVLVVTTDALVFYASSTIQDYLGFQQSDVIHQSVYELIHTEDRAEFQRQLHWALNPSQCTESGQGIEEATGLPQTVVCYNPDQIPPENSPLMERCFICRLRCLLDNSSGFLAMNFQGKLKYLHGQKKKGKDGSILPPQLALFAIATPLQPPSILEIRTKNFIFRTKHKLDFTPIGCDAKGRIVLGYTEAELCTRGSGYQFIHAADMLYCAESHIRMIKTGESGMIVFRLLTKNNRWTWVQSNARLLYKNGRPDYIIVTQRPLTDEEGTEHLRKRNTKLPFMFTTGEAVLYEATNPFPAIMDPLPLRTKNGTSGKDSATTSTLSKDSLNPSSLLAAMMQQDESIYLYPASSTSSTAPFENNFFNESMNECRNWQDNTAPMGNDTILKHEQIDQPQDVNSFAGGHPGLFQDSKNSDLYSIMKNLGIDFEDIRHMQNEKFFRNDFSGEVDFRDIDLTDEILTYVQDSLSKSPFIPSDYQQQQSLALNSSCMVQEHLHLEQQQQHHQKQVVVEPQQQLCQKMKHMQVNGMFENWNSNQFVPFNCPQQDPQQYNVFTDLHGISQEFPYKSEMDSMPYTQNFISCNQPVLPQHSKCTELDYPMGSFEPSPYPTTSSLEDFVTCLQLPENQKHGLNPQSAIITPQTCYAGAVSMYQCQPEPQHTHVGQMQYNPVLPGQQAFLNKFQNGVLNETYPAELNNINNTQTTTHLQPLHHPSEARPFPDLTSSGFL
# * = called active by the depositor; u = inconclusive; x = no result given.
SMILES,GAA850 FXN act,MITF TRPM1 HTS,Wnt act,esBAF inh,AHR act
Clc1ccc(-c2cn3c(n2)CCC3)cc1,2.7,92.5*,x,x,-3.8
O=C(Nc1ccccc1Cl)N1[C@@H](CO)[C@@H]2c3ccccc3NC[C@@H]21,x,x,x,-1.6,x
O=C(Nc1ccc(NC(=O)c2cccs2)cn1)c1ccccc1,3.4,u,44.3*,x,-0.9
Cc1ccc(Nc2ncnc3c2oc2ccccc23)cc1,4.7,19.0,x,47.0*,53.6*
C[C@H](CO)N1C[C@H](C)[C@H](CN(C)S(=O)(=O)c2ccccc2)Oc2c(NC(=O)c3nc4ccccc4s3)cccc2C1=O,x,x,x,3.9,x
Nc1ccccc1O,0.5,-43.7,x,15.2,73.6*
COc1cc(/C=N/Nc2nc(Nc3ccc(C)cc3)nc(-n3nc(C)cc3C)n2)cc(OC)c1OC,-7.9,x,2.0,32.4,33.0
Cc1ccc(OCc2cc(C(=O)N(CCO)Cc3cccs3)no2)cc1C,3.8,86.1*,26.9,83.5*,21.0
c1ccc(CC2CCN(c3ncnc4sccc34)CC2)cc1,-4.7,-1.5,-7.9,x,x
O=C(Nc1ccccc1OC(F)F)c1cc2c(s1)CCC2,4.2,32.7,x,44.4*,13.1
Cc1ccc(-c2n[nH]c(=S)n2/N=C/c2cccn2C)cc1,1.9,-1.9,x,x,36.9
CCCn1c(=O)c(C(=O)Nc2cccc(C)n2)c(O)c2ccccc21,2.4,1.5,1.9,50.3*,17.6
O=C(Nc1nc2ccsc2c(=O)s1)C1CCC1,3.7,x,17.9,x,-1.6
CCOC(=O)C(=NC(C)(C)C)NNc1cc(Cl)ccc1Cl,2.5,-8.5,17.8,x,1.7
COc1ccc(OC)c(N(CC(=O)Nc2ccccc2)S(=O)(=O)c2ccccc2)c1,-1.0,-6.4,-2.3,-4.5,10.5
O=C1c2ccccc2NC(c2cccc([N+](=O)[O-])c2)N1CCc1ccccc1 (stereo not drawn),2.9,6.3,6.1,45.8*,19.1
CNC(=O)/C(C#N)=C/c1ccc(-c2nc3ccccc3s2)o1,6.4,x,42.9*,x,13.5
N#Cc1ccc(NC(=O)c2cccs2)nc1,3.1,85.7*,6.3,u,-0.2
C[C@@H]1CN([C@@H](C)CO)C(=O)c2cccc(NC(=O)Nc3ccc(F)cc3)c2O[C@H]1CN(C)C(=O)NC1CCCCC1,x,x,x,-2.7,x
O=C(c1cc2ccccc2o1)N1CCN(C/C=C/c2ccccc2)CC1,0.7,0.4,5.2,-0.9,-0.6
COc1ccc(NC(=O)c2c(Cl)n(C)c3ccccc23)cc1,-2.9,15.8,-0.7,58.6*,43.0
O=C(Cc1ccccc1)Nc1ccc(NC(=O)c2ccccc2)nc1,3.4,74.9,17.5,56.1*,2.8
COc1ccc(NC(=O)Nc2cccnc2)cc1,0.8,31.6,15.9,17.7,26.9
C[C@@H]1CN([C@@H](C)CO)C(=O)c2cc(NC(=O)CCC(F)(F)F)ccc2O[C@H]1CN(C)Cc1ccc(Oc2ccccc2)cc1,x,x,x,1.0,x
N/C(=N\OC(=O)c1ccncc1)c1cccc([N+](=O)[O-])c1,5.0,x,13.7,54.4*,-0.7
SMILES,GAA850 FXN act,MITF TRPM1 HTS,Wnt act,esBAF inh,AHR act
Cc1cc(C)c(C(=O)N2CCCC(Nc3ccc(C)c(C)c3)C2)o1 (stereo not drawn),1.1,-4.2,-1.4,-8.8,62.9*
CCCCCOc1ccc(Br)cc1/C(C)=N/NC1=NCCN1,-1.3,-68.9,-27.5,-22.2,62.4*
CN(C)c1cccc(C(=O)NN2C(=O)NC3(CCCCC3)C2=O)c1,1.6,18.1,11.8,42.7*,5.2
C[C@@H]1CN([C@H](C)CO)C(=O)c2cccc(N(C)C)c2O[C@H]1CN(C)Cc1ccc(Cl)c(Cl)c1,x,x,x,4.9,x
C[C@@H]1CCCCO[C@H](CN(C)C(=O)CCCN(C)C)[C@H](C)CN([C@@H](C)CO)C(=O)c2cc(NC(=O)Nc3ccc(C(F)(F)F)cc3)ccc2O1,x,x,x,-6.8,x
COc1ccc2nc(NC(=O)c3ccco3)sc2c1,-2.4,-7.8,2.7,-57.1,-6.3
O=C(NC(=S)Nc1nc(-c2ccc([N+](=O)[O-])cc2)cs1)c1ccco1,1.8,23.4,17.8,53.5*,-10.1
